Data: PubChem BioAssay (EPA / NIEHS)
Activity calls are given as the source filed them. The calls were made as follows: active = hit-call score of the fitted dose curve at least 0.9, where 1 is the maximum; inactive = score below 0.9.

Tests used:
[1] = ATG_CRE_CIS: Attagene CIS-FACTORIAL HepG2 Assay for human cAMP Responsive Element (CRE) binding protein 3 (AID 2282926); conditions: HepG2 CRE cis-reporter, Attagene multiplexed mRNA; actives raise or lower the signal
In short: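 HepG2 cells transiently transfected with a multiplexed reporter library (CRE-driven unit among them) were dosed for 24 h. Reporter mRNA was quantified by RT-PCR, fluorescent labelling, HpaI digestion and capillary electrophoresis, with bidirectional fitting against DMSO baseline.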

[2] = molecular target: CCAAT/enhancer-binding protein beta (Homo sapiens) (UniProt P17676); experiment: ATG_C_EBP_CIS: Attagene CIS-FACTORIAL HepG2 Assay for human CCAAT/Enhancer Binding Protein (C/EBP) beta (AID 2282927); conditions: HepG2 Attagene cis-factorial transcription factor reporter; actives raise or lower the signal
CCAAT/enhancer-binding protein beta (Homo sapiens), sequence (P17676 whole entry, looked up): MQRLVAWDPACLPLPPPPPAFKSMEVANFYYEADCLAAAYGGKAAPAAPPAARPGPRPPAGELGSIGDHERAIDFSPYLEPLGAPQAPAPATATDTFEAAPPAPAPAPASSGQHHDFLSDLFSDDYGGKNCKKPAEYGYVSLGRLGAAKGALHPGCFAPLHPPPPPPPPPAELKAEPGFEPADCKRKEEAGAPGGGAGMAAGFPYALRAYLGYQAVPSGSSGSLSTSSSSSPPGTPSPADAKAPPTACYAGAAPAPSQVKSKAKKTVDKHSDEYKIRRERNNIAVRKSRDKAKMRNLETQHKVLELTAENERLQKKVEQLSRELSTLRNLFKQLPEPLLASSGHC
In short: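 Endogenous transcription factor activity in human liver HepG2 cells is inferred from induction of a CEBPB-linked reporter mRNA. Exposure lasts 24 h; activity is fitted in both directions relative to DMSO.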

[3] = ATG_CMV_CIS: Attagene CIS-FACTORIAL HepG2 Assay for human CMV (Internal Marker) (AID 2282928); conditions: HepG2 CMV promoter reporter, transcription factor profiling; actives raise or lower the signal;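 also: endpoint acts as a background internal control marker rather than a target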
In short: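 CMV internal-marker background readout in transiently transfected HepG2 cells bearing cis-regulated reporter units. Reporter mRNA is measured 24 h after dosing by RT-PCR and capillary electrophoresis, with bidirectional fitting against DMSO.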

[4] = ATG_DR4_LXR_CIS: Attagene CIS-FACTORIAL HepG2 Assay for human Liver X Receptor (LXR), DR4 submotif (AID 2282929); conditions: HepG2 Attagene DR4 cis-reporter, mRNA transcription; actives raise or lower the signal
In short: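 Fluorescence intensity of labelled reporter cDNA fragments, separated by capillary electrophoresis, gives the signal. HepG2 cells bearing cis-regulated reporter constructs were treated 24 h; activity fitted bidirectionally relative to DMSO negative control.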

[5] = molecular target: Aryl hydrocarbon receptor (Homo sapiens) (UniProt P35869); experiment: ATG_Ahr_CIS: Attagene CIS-FACTORIAL HepG2 Assay for human Aryl Hydrocarbon Receptor (Ahr) (AID 2282930); conditions: HepG2 AhR cis-factorial reporter transcription; actives raise or lower the signal
Aryl hydrocarbon receptor (Homo sapiens), sequence (P35869 whole entry, looked up): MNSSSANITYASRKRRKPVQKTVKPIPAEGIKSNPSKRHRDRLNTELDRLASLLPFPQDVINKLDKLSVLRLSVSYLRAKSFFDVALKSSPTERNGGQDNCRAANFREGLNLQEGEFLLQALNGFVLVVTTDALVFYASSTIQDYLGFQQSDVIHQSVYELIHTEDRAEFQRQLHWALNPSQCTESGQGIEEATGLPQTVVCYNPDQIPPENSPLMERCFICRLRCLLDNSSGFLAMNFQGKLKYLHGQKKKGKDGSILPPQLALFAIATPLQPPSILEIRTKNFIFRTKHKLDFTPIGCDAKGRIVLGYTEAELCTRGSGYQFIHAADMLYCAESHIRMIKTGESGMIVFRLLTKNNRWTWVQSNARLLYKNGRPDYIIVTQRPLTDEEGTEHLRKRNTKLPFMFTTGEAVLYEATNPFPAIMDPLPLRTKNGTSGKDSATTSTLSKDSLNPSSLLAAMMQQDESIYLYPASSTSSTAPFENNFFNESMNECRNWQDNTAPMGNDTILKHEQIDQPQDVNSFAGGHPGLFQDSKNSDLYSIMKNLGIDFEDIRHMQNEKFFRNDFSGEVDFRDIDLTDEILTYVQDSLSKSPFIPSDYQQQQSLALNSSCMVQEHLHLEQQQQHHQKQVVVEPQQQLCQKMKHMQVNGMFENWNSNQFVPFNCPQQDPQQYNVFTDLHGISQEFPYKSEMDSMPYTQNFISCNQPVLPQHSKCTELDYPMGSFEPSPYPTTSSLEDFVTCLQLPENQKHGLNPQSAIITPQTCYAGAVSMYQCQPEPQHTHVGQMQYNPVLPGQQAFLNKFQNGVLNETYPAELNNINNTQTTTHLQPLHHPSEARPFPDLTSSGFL
In short: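 Transient MRTU transfection of HepG2 → 24 h compound exposure → total RNA, oligo(dT) RT → PCR, 6-FAM extension, HpaI cut → CE fluorescence. DMSO = baseline; bidirectional curve fit.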

[6] = ATG_AP_1_CIS: Attagene CIS-FACTORIAL HepG2 Assay for human Activator Protein 1 (AP-1) (AID 2282931); conditions: HepG2 Attagene cis-factorial AP-1 reporter mRNA; actives raise or lower the signal
In short: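 Multiplexed HepG2 reporter assay, 24 h dosing. mRNA induction detected by RT-PCR plus capillary electrophoresis. Activity fitted in both directions against DMSO.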

[7] = ATG_BRE_CIS: Attagene CIS-FACTORIAL HepG2 Assay for human Bone Morphogenetic Protein (BMP) Response Element (BRE) (AID 2282933); conditions: HepG2 BMP response element reporter, Attagene transcription factor profiling; actives raise or lower the signal
In short: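 Gain- or loss-of-signal was derived by bidirectional fitting against DMSO controls. The signal came from reporter mRNA, measured by RT-PCR and capillary electrophoresis, in HepG2 cells transiently carrying multiple reporter units and dosed for 24 h.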

[8] = molecular target: Retinoic acid receptor alpha (Homo sapiens) (UniProt P10276); experiment: ATG_DR5_RAR_CIS: Attagene CIS-FACTORIAL HepG2 Assay for human Retinoic Acid Receptor Alpha (RARE), DR5 submotif (AID 2282934); conditions: HepG2 Attagene cis-factorial RARE DR5 reporter, mRNA; actives raise or lower the signal;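 as to AC50: reporter responds to endogenous RAR alpha beta and gamma in HepG2 not RARA alone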
Retinoic acid receptor alpha (Homo sapiens), sequence (P10276 whole entry, looked up): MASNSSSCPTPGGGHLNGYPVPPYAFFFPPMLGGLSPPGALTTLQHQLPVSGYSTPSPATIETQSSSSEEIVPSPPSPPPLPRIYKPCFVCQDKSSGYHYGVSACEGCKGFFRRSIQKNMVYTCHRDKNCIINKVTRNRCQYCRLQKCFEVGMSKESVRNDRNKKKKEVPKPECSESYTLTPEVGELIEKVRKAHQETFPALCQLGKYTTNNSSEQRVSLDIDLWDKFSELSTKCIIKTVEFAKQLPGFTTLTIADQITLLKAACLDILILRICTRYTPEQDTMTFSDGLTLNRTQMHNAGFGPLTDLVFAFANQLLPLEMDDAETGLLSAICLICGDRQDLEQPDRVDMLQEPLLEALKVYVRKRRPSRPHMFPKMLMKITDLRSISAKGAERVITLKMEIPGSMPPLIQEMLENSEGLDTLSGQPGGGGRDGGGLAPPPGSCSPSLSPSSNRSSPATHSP
In short: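 Transient MRTU transfection of HepG2; 24 h compound treatment; TriZol RNA, oligo(dT) RT, PCR, FAM labelling, capillary electrophoresis. Bidirectional fit vs DMSO. Endogenous TF activity at DR5 RARE.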

[9] = molecular target: Transcription factor E2F1 (Homo sapiens) (UniProt Q01094); experiment: ATG_E2F_CIS: Attagene CIS-FACTORIAL HepG2 Assay for human E2F Transcription Factor 1 (AID 2282935); conditions: HepG2 Attagene cis-reporter, E2F reporter RNA transcripts; actives raise or lower the signal
Transcription factor E2F1 (Homo sapiens), sequence (Q01094 whole entry, looked up): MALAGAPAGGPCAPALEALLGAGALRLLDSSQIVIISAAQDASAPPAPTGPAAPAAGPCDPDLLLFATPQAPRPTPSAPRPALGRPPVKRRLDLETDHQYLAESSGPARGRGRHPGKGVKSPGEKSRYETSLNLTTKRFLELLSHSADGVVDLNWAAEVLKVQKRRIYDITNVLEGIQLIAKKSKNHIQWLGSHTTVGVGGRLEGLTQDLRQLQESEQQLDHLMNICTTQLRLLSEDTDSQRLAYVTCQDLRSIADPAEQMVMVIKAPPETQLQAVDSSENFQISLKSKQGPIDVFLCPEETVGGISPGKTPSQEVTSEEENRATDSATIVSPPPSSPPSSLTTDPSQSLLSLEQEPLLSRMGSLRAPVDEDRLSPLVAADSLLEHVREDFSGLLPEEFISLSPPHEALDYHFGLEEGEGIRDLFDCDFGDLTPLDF
In short: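 Total RNA from 24 h-treated, reporter-transfected HepG2 cells undergoes DNase I treatment, oligo(dT) reverse transcription, PCR and 6-FAM primer extension before capillary electrophoresis.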

[10] = ATG_AP_2_CIS: Attagene CIS-FACTORIAL HepG2 Assay for human Activator Protein 2 (AP-2) (AID 2282932); conditions: HepG2 AP-2 cis-reporter, Attagene transcription factor profiling; actives raise or lower the signal
In short: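 Step one: transient transfection of HepG2 with reporter transcription units. Step two: 24 h chemical exposure. Step three: RNA extraction, RT-PCR, labelled fragment analysis by capillary electrophoresis; DMSO serves as baseline.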

Structure (SMILES)	outcome [1]	outcome [2]	AC50 [3]	outcome [4]	outcome [5]	AC50 [6]	AC50 [7]	outcome [8]	outcome [9]	outcome [3]	outcome [6]	outcome [7]	outcome [10]	AC50 [1]	AC50 [4]	AC50 [8]	AC50 [5]
CC1=Nc2ccc3ccccc3c2C1(C)C	inactive	inactive	66.4 µM (active)	inactive	inactive	66 µM (active)	65.7 µM (active)	inactive	inactive								
CCCCNc1ccc(NCCCC)c2c1C(=O)c1ccccc1C2=O	inactive	inactive		inactive	inactive			inactive		inactive	inactive	inactive					
CCCCCCCCCCCCCCCC(=O)OCC	inactive	inactive		inactive	inactive			inactive	inactive	inactive	inactive		inactive				
CCC(CC)C(=O)O	inactive	inactive		inactive	inactive			inactive		inactive	inactive	inactive					
c1ccc(-c2ccccn2)nc1	inactive	inactive		inactive	inactive			inactive	inactive	inactive	inactive	inactive					
Nc1ccc(Cl)cc1Cl	inactive	inactive		inactive	inactive			inactive	inactive	inactive	inactive	inactive					
c1cc(C(c2ccc(OCC3CO3)cc2)C(c2ccc(OCC3CO3)cc2)c2ccc(OCC3CO3)cc2)ccc1OCC1CO1 (configuration not stated)		inactive	64.3 µM (active)		inactive			inactive	inactive		inactive	inactive		30.7 µM (active)	33.1 µM (active)		
COc1cc(C)ccc1C(C)C	inactive	inactive		inactive	inactive			inactive	inactive	inactive	inactive	inactive					
C=CCOc1c(Br)cc(Br)cc1Br	inactive	inactive	35.1 µM (active)	inactive	inactive			inactive	inactive		inactive	inactive					
C=CC=CC=CCCCCC	inactive	inactive		inactive	inactive			inactive		inactive	inactive	inactive					
OCCc1ccncc1	inactive	inactive		inactive	inactive			inactive	inactive	inactive	inactive	inactive					
c1ccc(CCCc2ccncc2)cc1	inactive	inactive	43.2 µM (active)	inactive	inactive	37.7 µM (active)	93.3 µM (active)	inactive	inactive								
OCCCS	inactive	inactive		inactive	inactive			inactive		inactive	inactive	inactive					
CC(C)c1ccc2c(c1)CC[C@H]1[C@](C)(CN)CCC[C@]21C	inactive	inactive	5.78 µM (active)		inactive	5.99 µM (active)	5.7 µM (active)								5.39 µM (active)	6.12 µM (active)	
CCCCCCOc1cc(C)c(O)c(C)c1C	inactive	inactive		inactive	inactive			inactive	inactive	inactive	inactive	inactive					
CCN(CC)c1ccc(C(=O)c2ccccc2C(=O)O)c(O)c1	inactive	inactive		inactive	inactive			inactive	inactive	inactive	inactive	inactive					
COCc1c(C(C)C)nc(C(C)C)c(/C=C/[C@@H](O)C[C@@H](O)CC(=O)O)c1-c1ccc(F)cc1	inactive	inactive		inactive	inactive			inactive	inactive	inactive	inactive	inactive					
O=C(O)Cc1c(Cl)ccc(Cl)c1Cl	inactive	inactive		inactive	inactive			inactive	inactive	inactive	inactive		inactive				
O=C1OC(=O)c2cc(Oc3ccc4c(c3)C(=O)OC4=O)ccc21	inactive	inactive		inactive	inactive			inactive		inactive	inactive	inactive					
CCCCCCCC[N+](C)(CCCCCCCC)CCCCCCCC	inactive	inactive		inactive	inactive			inactive	inactive	inactive	inactive	inactive					

Structure (SMILES)	outcome [1]	outcome [2]	AC50 [3]	outcome [4]	outcome [5]	AC50 [6]	AC50 [7]	outcome [8]	outcome [9]	outcome [3]	outcome [6]	outcome [7]	outcome [10]	AC50 [1]	AC50 [4]	AC50 [8]	AC50 [5]
CNC(=S)NN	inactive	inactive		inactive	inactive			inactive	inactive	inactive	inactive	inactive					
C=C(C)C(=O)OCC(C)C	inactive	inactive		inactive	inactive			inactive	inactive	inactive	inactive	inactive					
O=Nc1ccc(O)cc1	inactive	inactive		inactive	inactive			inactive	inactive	inactive	inactive	inactive					
CC(C)(C)c1ccc(-c2ccc(C(C)(C)C)cc2)cc1	inactive	inactive	51.8 µM (active)	inactive	inactive			inactive	inactive		inactive	inactive					
COC(=O)c1cc(Cl)ccc1[N+](=O)[O-]	inactive	inactive		inactive	inactive			inactive	inactive	inactive	inactive	inactive					
O=[N+]([O-])c1ccc(CO)cc1	inactive	inactive		inactive	inactive			inactive	inactive	inactive	inactive	inactive					
O=Cc1ccc(CO)o1	inactive	inactive		inactive	inactive			inactive	inactive	inactive	inactive	inactive					
CC1OC1C1CCC2(C)OC2C1 (configuration not stated)	inactive	inactive		inactive	inactive			inactive	inactive	inactive	inactive	inactive					
O=C(O)CCCCCCCCCC(=O)O	inactive	inactive		inactive	inactive			inactive	inactive	inactive	inactive						
CC/C=C\CCOC(=O)CCCCC	inactive	inactive		inactive	inactive			inactive	inactive	inactive	inactive	inactive					
Clc1nc2ccccc2s1	inactive	inactive		inactive	inactive			inactive	inactive	inactive	inactive						
CCOC(=O)CC(C(C)=O)C(C)=O	inactive	inactive		inactive	inactive			inactive	inactive	inactive	inactive	inactive					
O=[N+]([O-])C1(Br)COCOC1		inactive		inactive	inactive		33.4 µM (active)	inactive	inactive	inactive	inactive			53.6 µM (active)			
CC(=O)CC(N)=O	inactive	inactive		inactive	inactive			inactive	inactive	inactive	inactive	inactive					
CC(C)=CC1CC(C)CCO1 (configuration not stated)	inactive	inactive		inactive	inactive			inactive	inactive	inactive	inactive	inactive					
ON(Cc1ccccc1)Cc1ccccc1	inactive	inactive		inactive	inactive			inactive	inactive	inactive	inactive	inactive					
Cc1ccc(OC(=O)CC(C)C)cc1	inactive	inactive		inactive	inactive			inactive	inactive	inactive	inactive	inactive					
O=C1CCCCCCCCCCCCCCCO1	inactive	inactive	72.9 µM (active)					inactive	inactive		inactive	inactive			63.2 µM (active)		61.9 µM (active)
CC1=CC[C@H]2C[C@@H]1C2(C)C	inactive	inactive		inactive				inactive	inactive	inactive	inactive	inactive	inactive				
CCCCCCCCCCc1ccccc1	inactive	inactive		inactive	inactive				inactive	inactive	inactive		inactive			84.7 µM (active)	
